# In PubChem BioAssay (EPA / NIEHS):
# Records with an inconclusive call do not appear. Calls of active or inactive are those of the source. The calls were made as follows, unless noted: active = hit-call score of the fitted dose curve at least 0.9, where 1 is the maximum; inactive = score below 0.9.
# Experiments:
# [1] = biological target: Retinoic acid receptor RXR-alpha (Homo sapiens) (UniProt P19793); test: ATG_RXRa_TRANS: Attagene TRANS-FACTORIAL HepG2 Assay for human Retinoid X Receptor alpha (RXRa) (AID 2283012; active = hit-call score of the fitted dose curve at least 0.9, where 1 is the maximum)
# Outline: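 HepG2 cells transiently transfected with GAL4-UAS reporter units and chimeric RXRa-Gal4 protein, treated 24 h. Reporter mRNA measured by RT-PCR, fluorescent labelling, HpaI digestion and capillary electrophoresis. Induction fitted against DMSO.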
# [2] = read-out: E-selectin (Homo sapiens) (UniProt P16581); test: BSK_3C_Eselectin: BioMAP Diversity Plus: 3C Assay for Eselectin Biomarker Activity (AID 2283015); details: primary human endothelial cells (HUVEC); actives raise or lower the signal;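 as to outcome: cell surface E-selectin protein quantified by ELISA 24 h after dosing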
# Outline: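 Primary human umbilical vein endothelial cells (3C system) were dosed with chemical and cell-surface E-selectin measured by ELISA 24 h later. Bidirectional curve fitting used DMSO as negative control and baseline.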
# [3] = read-out: Interleukin-1 alpha (IL1a), IL1A (gene 3552); test: BSK_BE3C_IL1a: BioMAP Diversity Plus: BE3C Assay for Interleukin-1 alpha (IL1a) Biomarker Activity (AID 2283016); details: primary human bronchial epithelial cells; actives raise or lower the signal
# Outline: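 Human primary bronchial epithelial cells, 24 h chemical exposure; IL-1a quantified by ELISA, fitted bidirectionally against DMSO. Cytotoxicity assessed in parallel by SRB total-protein staining at the time of measurement.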
# [4] = read-out: Monocyte Chemoattractant Protein-1 (MCP1), CCL2 (gene 6347); test: BSK_3C_MCP1: BioMAP Diversity Plus: 3C Assay for Monocyte Chemoattractant Protein-1 (MCP1) Biomarker Activity (AID 2283017); details: primary human endothelial cells (HUVEC); actives raise or lower the signal
# Outline: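 Primary human umbilical vein endothelial cells (3C system) were exposed to test chemical for 24 h, after which MCP-1 was quantified by ELISA. Activity was fitted bidirectionally against DMSO as negative control and baseline.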
# [5] = read-out: Monocyte Chemoattractant Protein-1 (MCP1), CCL2 (gene 6347); test: BSK_4H_MCP1: BioMAP Diversity Plus: 4H Assay for Monocyte Chemoattractant Protein-1 (MCP1) Biomarker Activity (AID 2283018); details: primary human endothelial cells (HUVEC); actives raise or lower the signal
# Outline: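 Human umbilical vein endothelial cells (4H system) exposed to chemicals for 24 h in 96-well format. MCP-1 measured by ELISA; bidirectional fitting against DMSO, with SRB total-protein staining in parallel cultures for cytotoxicity.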
# [6] = read-out: Interleukin-8 (IL8), CXCL8 (gene 3576); test: BSK_3C_IL8: BioMAP Diversity Plus: 3C Assay for Interleukin-8 (IL8) Biomarker Activity (AID 2283020); details: primary human endothelial cells (HUVEC); actives raise or lower the signal
# Outline: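 Primary human umbilical vein endothelial cells were dosed for 24 h. IL-8 was quantified by ELISA and fitted bidirectionally against DMSO. Cytotoxicity was assessed in parallel cultures by SRB staining at 560 nm.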
# [7] = read-out: Monokine induced gamma interferon (MIG), CXCL9 (gene 4283); test: BSK_3C_MIG: BioMAP Diversity Plus: 3C Assay for Monokine induced gamma interferon (MIG) Biomarker Activity (AID 2283021); details: primary human endothelial cells (HUVEC); actives raise or lower the signal;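 as to AC50: MIG protein level measured by immunoassay in the treated endothelial cultures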
# Outline: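 HUVEC primary endothelial cultures dosed with chemical; MIG quantified by ELISA at 24 h. Data fitted bidirectionally against DMSO control, with parallel SRB total-protein staining for cytotoxicity.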
# [8] = biological target: human Vitamin D Receptor (VDR), VDR (gene 7421) (UniProt P11473); test: ATG_VDR_TRANS: Attagene TRANS-FACTORIAL HepG2 Assay for human Vitamin D Receptor (VDR) (AID 2283022; active = hit-call score of the fitted dose curve at least 0.9, where 1 is the maximum)
# Outline: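 HepG2 cells were transiently transfected with multiple GAL4-UAS reporter units, so signal reflects exogenous chimeric receptor-Gal4 activity. After 24 h compound exposure, reporter mRNA was measured by RT-PCR, fluorescent labelling and capillary electrophoresis, fitted for gain of signal versus DMSO.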
# [9] = read-out: Human Leukocyte Antigen - DR isotype (HLADR), HLA-DRA (gene 3122); test: BSK_3C_HLADR: BioMAP Diversity Plus: 3C Assay for Human Leukocyte Antigen - DR isotype (HLADR) Biomarker Activity (AID 2283019); details: primary human endothelial cells (HUVEC); actives raise or lower the signal;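 as to outcome: ELISA of cell-surface HLA-DR on HUVEC 24 h after dosing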
# Outline: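 Primary human umbilical vein endothelial cells (3C system) were dosed with compound and cell-surface HLA-DR was quantified by ELISA at 24 h. Activity was fitted bidirectionally against DMSO as negative control and baseline.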
# [10] = biological target: human Retinoid X Receptor beta (RXRb), RXRB (gene 6257) (UniProt P28702); test: ATG_RXRb_TRANS: Attagene TRANS-FACTORIAL HepG2 Assay for human Retinoid X Receptor beta (RXRb) (AID 2283013; active = hit-call score of the fitted dose curve at least 0.9, where 1 is the maximum)
# Outline: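 HepG2 cells were transiently transfected with multiplexed GAL4-UAS reporters and a chimeric RXRb-Gal4 construct, then exposed for 24 h. Reporter mRNA was quantified by RT-PCR, FAM labeling, HpaI digestion and capillary electrophoresis; gain of signal was scored against DMSO.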
# Sequence of E-selectin (Homo sapiens) (P16581 whole entry, looked up): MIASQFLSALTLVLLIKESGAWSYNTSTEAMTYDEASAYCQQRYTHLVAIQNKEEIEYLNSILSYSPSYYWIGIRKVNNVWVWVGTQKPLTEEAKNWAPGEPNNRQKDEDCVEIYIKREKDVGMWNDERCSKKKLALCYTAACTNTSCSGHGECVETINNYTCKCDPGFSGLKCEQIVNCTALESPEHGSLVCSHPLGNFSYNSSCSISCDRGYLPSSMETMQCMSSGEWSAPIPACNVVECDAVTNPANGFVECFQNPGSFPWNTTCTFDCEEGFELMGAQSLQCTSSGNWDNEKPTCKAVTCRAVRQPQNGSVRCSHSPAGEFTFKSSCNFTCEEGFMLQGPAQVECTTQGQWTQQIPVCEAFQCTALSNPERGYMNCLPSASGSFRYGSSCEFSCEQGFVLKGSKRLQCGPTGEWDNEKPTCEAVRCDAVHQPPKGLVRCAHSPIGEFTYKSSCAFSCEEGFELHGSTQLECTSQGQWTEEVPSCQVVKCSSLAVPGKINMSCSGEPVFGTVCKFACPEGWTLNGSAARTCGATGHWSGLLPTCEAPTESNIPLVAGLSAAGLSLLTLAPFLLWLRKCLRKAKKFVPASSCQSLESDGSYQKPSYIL
# Sequence of human Retinoid X Receptor beta (RXRb), RXRB (gene 6257) (P28702 whole entry, looked up, the tested form may be a part): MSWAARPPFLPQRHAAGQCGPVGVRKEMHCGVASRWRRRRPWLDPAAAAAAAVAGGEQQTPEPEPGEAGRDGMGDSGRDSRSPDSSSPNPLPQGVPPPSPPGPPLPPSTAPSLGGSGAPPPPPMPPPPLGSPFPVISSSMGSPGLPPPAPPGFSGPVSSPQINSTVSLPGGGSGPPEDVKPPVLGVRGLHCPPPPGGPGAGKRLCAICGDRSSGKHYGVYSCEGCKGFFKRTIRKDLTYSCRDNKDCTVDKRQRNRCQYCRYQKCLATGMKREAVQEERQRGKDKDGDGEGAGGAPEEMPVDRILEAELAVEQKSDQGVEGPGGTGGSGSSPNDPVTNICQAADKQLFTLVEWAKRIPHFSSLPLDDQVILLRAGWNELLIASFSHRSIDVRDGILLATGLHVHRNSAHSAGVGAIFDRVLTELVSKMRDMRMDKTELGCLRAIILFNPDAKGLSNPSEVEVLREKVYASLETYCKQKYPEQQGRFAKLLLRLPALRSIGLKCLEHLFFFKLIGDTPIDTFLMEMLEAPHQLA
# Sequence of human Vitamin D Receptor (VDR), VDR (gene 7421) (P11473 whole entry, looked up, the tested form may be a part): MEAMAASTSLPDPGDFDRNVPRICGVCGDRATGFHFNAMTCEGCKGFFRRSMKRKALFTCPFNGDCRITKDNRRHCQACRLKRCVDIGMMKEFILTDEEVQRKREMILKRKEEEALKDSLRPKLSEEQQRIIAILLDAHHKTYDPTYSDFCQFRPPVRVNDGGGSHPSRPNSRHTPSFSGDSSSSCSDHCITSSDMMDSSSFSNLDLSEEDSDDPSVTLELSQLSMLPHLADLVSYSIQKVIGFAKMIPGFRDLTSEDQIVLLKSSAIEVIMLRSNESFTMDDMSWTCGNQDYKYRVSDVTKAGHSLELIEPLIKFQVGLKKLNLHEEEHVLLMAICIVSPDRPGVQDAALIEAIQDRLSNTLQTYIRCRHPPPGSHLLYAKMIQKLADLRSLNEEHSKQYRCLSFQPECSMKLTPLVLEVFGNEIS
# Sequence of Retinoic acid receptor RXR-alpha (Homo sapiens) (P19793 whole entry, looked up, the tested form may be a part): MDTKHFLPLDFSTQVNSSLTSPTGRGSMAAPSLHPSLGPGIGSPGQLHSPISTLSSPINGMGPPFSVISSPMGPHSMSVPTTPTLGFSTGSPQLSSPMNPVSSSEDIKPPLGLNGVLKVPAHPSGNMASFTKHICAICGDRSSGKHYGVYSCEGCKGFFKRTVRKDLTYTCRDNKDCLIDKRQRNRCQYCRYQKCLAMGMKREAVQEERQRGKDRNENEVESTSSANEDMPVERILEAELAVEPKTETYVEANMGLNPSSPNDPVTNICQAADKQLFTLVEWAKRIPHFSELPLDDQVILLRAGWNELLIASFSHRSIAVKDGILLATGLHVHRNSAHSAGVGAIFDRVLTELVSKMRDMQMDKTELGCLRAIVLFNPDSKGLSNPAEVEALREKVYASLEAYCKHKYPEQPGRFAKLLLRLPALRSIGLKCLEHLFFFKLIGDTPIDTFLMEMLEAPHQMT
smiles,measurement,setting,value
Cc1ccc(S(=O)(=O)O)cc1C,outcome,[1],inactive
same,outcome,[2],inactive
same,outcome,[3],inactive
same,outcome,[4],inactive
same,outcome,[5],inactive
same,outcome,[6],inactive
same,outcome,[7],inactive
same,outcome,[8],inactive
CN(C)c1ccc(Cc2ccc(N(C)C)cc2)cc1,outcome,[1],inactive
same,outcome,[2],inactive
same,outcome,[3],inactive
same,outcome,[4],inactive
same,outcome,[5],inactive
same,AC50,[6],20 µM (active)
same,outcome,[7],inactive
same,outcome,[8],inactive
COc1ccc2sc(C(=O)Nc3nnn[nH]3)c(OC(C)C)c2c1,outcome,[1],inactive
same,AC50,[2],19.9 µM (active)
same,AC50,[3],12.2 µM (active)
same,AC50,[4],12.3 µM (active)
same,AC50,[5],26.9 µM (active)
same,AC50,[9],7.28 µM (active)
same,AC50,[6],17.9 µM (active)
same,AC50,[7],16.1 µM (active)
same,outcome,[8],inactive
CCc1cc(SCc2sc(-c3ccc(C(F)(F)F)cc3)nc2CN2CCN(c3ccc(OC)cc3)CC2)ccc1OCC(=O)O,outcome,[1],inactive
same,AC50,[2],15.2 µM (active)
same,AC50,[3],7 µM (active)
same,AC50,[4],12 µM (active)
same,AC50,[5],8.42 µM (active)
same,AC50,[9],11.4 µM (active)
same,AC50,[6],16.7 µM (active)
same,AC50,[7],16.9 µM (active)
CNCc1ccc(NC(=O)c2c[nH]c3c2C(=O)CCC3)cc1,outcome,[1],inactive
same,outcome,[2],inactive
same,outcome,[3],inactive
same,outcome,[4],inactive
same,outcome,[5],inactive
same,outcome,[9],inactive
same,outcome,[7],inactive
same,outcome,[8],inactive
O=C1CCCCCN1,outcome,[1],inactive
same,outcome,[2],inactive
same,outcome,[3],inactive
same,outcome,[4],inactive
same,outcome,[5],inactive
same,outcome,[6],inactive
same,outcome,[7],inactive
same,outcome,[8],inactive
CC[C@H]1CC[C@H](NCc2cc3c(cc2OC)[C@H]2C[C@H]2C(=O)N3C)[C@H](c2ccccc2)N1,outcome,[1],inactive
same,outcome,[10],inactive
same,outcome,[2],inactive
same,outcome,[3],inactive
same,outcome,[4],inactive
same,outcome,[5],inactive
same,outcome,[9],inactive
same,outcome,[7],inactive
same,outcome,[8],inactive
Cn1cnc([N+](=O)[O-])c1Sc1ncnc2nc[nH]c12,outcome,[1],inactive
same,outcome,[2],inactive
same,outcome,[3],inactive
same,outcome,[4],inactive
same,outcome,[5],inactive
same,outcome,[9],inactive
same,outcome,[7],inactive
Cn1c(=O)c2c(ncn2C)n(C)c1=O,outcome,[1],inactive
same,outcome,[10],inactive
same,outcome,[2],inactive
same,outcome,[3],inactive
same,outcome,[4],inactive
same,outcome,[5],inactive
same,outcome,[6],inactive
same,outcome,[7],inactive
O=C(NS(=O)(=O)/C=C/c1ccccc1)c1ccc(F)cc1Cl,outcome,[1],inactive
same,outcome,[2],inactive
same,outcome,[3],inactive
same,outcome,[4],inactive
same,outcome,[5],inactive
same,outcome,[9],inactive
same,outcome,[6],inactive
same,outcome,[7],inactive
CC/C(=C\C(=N/O)C(N)=O)C(C)[N+](=O)[O-] (centres undefined),outcome,[1],inactive
same,outcome,[2],inactive
same,outcome,[3],inactive
same,outcome,[4],inactive
same,outcome,[5],inactive
same,outcome,[6],inactive
same,outcome,[7],inactive
same,outcome,[8],inactive
Nc1ccc(Nc2ccccc2)cc1,outcome,[1],inactive
same,AC50,[2],5.7 µM (active)
same,outcome,[3],inactive
same,outcome,[4],inactive
same,outcome,[5],inactive
same,outcome,[6],inactive
same,outcome,[7],inactive
CCCCCCCCCCCCc1ccccc1,outcome,[1],inactive
same,AC50,[10],61.2 µM (active)
same,outcome,[2],inactive
same,outcome,[4],inactive
same,outcome,[5],inactive
same,outcome,[7],inactive
same,outcome,[8],inactive
O=C(O)c1cc(N=Nc2ccc(S(=O)(=O)Nc3ccccn3)cc2)ccc1O,outcome,[1],inactive
same,outcome,[10],inactive
same,outcome,[2],inactive
same,outcome,[4],inactive
same,outcome,[5],inactive
same,outcome,[9],inactive
same,outcome,[7],inactive
C1N2CN3CN1CN(C2)C3,outcome,[1],inactive
same,outcome,[10],inactive
same,outcome,[2],inactive
same,outcome,[3],inactive
same,outcome,[4],inactive
same,outcome,[5],inactive
same,outcome,[9],inactive
same,outcome,[7],inactive
same,outcome,[8],inactive
Oc1ccc2c(c1)-c1ccccc1C2,outcome,[1],inactive
same,AC50,[10],26.2 µM (active)
same,outcome,[2],inactive
same,outcome,[3],inactive
same,outcome,[4],inactive
same,outcome,[5],inactive
same,outcome,[9],inactive
same,outcome,[7],inactive
same,outcome,[8],inactive
O=C(O)CC(O)C(=O)O (centres undefined),outcome,[1],inactive
same,outcome,[2],inactive
same,outcome,[3],inactive
same,outcome,[4],inactive
same,outcome,[5],inactive
same,outcome,[6],inactive
same,outcome,[7],inactive
CN(C)c1ccc(N=NS(=O)(=O)O)cc1,outcome,[1],inactive
same,outcome,[10],inactive
same,outcome,[2],inactive
same,outcome,[3],inactive
same,outcome,[4],inactive
same,outcome,[5],inactive
same,outcome,[9],inactive
same,outcome,[6],inactive
same,outcome,[7],inactive
same,outcome,[8],inactive
CC(C)=CCC/C(C)=C\CO,outcome,[1],inactive
same,outcome,[2],inactive
same,outcome,[3],inactive
same,outcome,[4],inactive
same,outcome,[5],inactive
same,outcome,[9],inactive
same,outcome,[6],inactive
same,outcome,[7],inactive
same,outcome,[8],inactive
